Compound activity from PubChem.
Pf Dd2 inh: P. falciparum Dd2 growth inhibition | SYBR Green, 72 h; stronger effect = lower value | activity change, % at 10 µM | 94,000 tested, 2.3% active | AID 1159554; in the data active = activity change below about -80%; inconclusive = no clear call, values can overlap the other calls
C diff HTS: inhibitors of Clostridium difficile growth. Clostridium difficile clinical isolate growth, OD600, 24 h; stronger effect = lower value. growth activity, negative = inhibition, % at 16 µg/mL (by protocol). 86,000 tested, 0.25% active;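 active = mean growth activity at or below -80% and every replicate also at or below -80%; inconclusive = mean at or below -80% but some replicate above -80%; inactive = mean growth activity above -80%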;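 note: 0% = DMSO wells and -100% = levofloxacin 16 µg/mL wells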
* hit, by the source's call; ? = inconclusive; . = no result given. A selection: hits, their analogues and other compounds. The true share with any hit is near 2.3%.

SMILES	Pf Dd2 inh	C diff HTS
CN1C(=O)c2cc(NC(=O)Nc3cccc(Cl)c3)ccc2OC[C@@H]2O[C@@H](CC(=O)O)CC[C@H]21	15	0
O=C(C[C@H]1C[C@H]2c3cc(NC(=O)C4CCC4)ccc3O[C@H]2[C@H](CO)O1)NCc1ccccn1	31	-2
COc1ccc(CN(C)C[C@@H]2OCCCC[C@H](C)Oc3ccc(NC(=O)Nc4ccc(C(F)(F)F)cc4)cc3C(=O)N([C@H](C)CO)C[C@H]2C)cc1	-43	-96*
C[C@H]1CN([C@@H](C)CO)S(=O)(=O)c2ccc(Br)cc2O[C@@H]1CN(C)Cc1cccnc1	-13	5
CO[C@@H]1CN(C)C(=O)c2cc(NC(=O)Nc3ccccc3F)ccc2OC[C@@H](C)N(Cc2ccccc2F)C[C@H]1C	-66	0
C[C@@H]1CN([C@H](C)CO)C(=O)c2cc(C3=CCCC3)cnc2O[C@H]1CN(C)Cc1ccc(F)cc1	-40	9
O=C(C1CCC1)N1CC(=O)N2[C@H](CO)[C@@H](c3ccc(C#CCc4ccccc4)cc3)[C@@H]2C1	-86*	-9
COc1ccc(CN2C[C@@H](O)COC[C@@H]3O[C@H](CC(=O)N4CCc5ccccc5C4)CC[C@H]32)cc1	-15	.
COc1ccc2c3c([nH]c2c1)[C@@H](CO)N(C(C)=O)CC31CCN(Cc2cc(-c3ccccc3)on2)CC1	-67	-3
C[C@H]1CCCCO[C@H](CN(C)C(=O)Nc2ccc(C(F)(F)F)cc2)[C@@H](C)CN([C@@H](C)CO)C(=O)c2cc(NC(=O)Nc3ccc4c(c3)OCO4)ccc2O1	-85*	-4
C[C@@H]1CN([C@@H](C)CO)C(=O)c2cc(NC(=O)Nc3cccc4ccccc34)ccc2O[C@@H](C)CCCCO[C@@H]1CN(C)Cc1ccc2c(c1)OCO2	-90*	.
CO[C@@H]1CN(C)C(=O)c2ccc(NC(=O)Nc3ccccc3)cc2OC[C@H](C)NC[C@H]1C	-3	-3
CC(C)C#Cc1ccc2c(c1)O[C@@H](CN(C)C(=O)C1CCC1)[C@@H](C)CN([C@H](C)CO)S2(=O)=O	-44	.
C[C@@H]1CCCCO[C@H](CN(C)C(=O)C2CCCCC2)[C@@H](C)CN([C@@H](C)CO)C(=O)c2cc(NC(=O)Nc3ccc(C(F)(F)F)cc3)ccc2O1	-88*	7
O=C(NC[C@H]1[C@H](c2ccccc2)[C@H](CO)N1CC1CCCC1)c1ccccc1	-60	8
C[C@@H]1CN([C@H](C)CO)C(=O)c2ccccc2-c2ccccc2CO[C@@H]1CN(C)C(=O)Nc1cccc(Cl)c1Cl	-69	-3
CC(C)CC#Cc1cnc2c(c1)C(=O)N([C@@H](C)CO)C[C@@H](C)[C@@H](CN(C)C(=O)Nc1cc(F)ccc1F)O2	-57	3
C[C@@H]1CN([C@@H](C)CO)C(=O)c2cccc(NS(=O)(=O)c3ccccc3)c2O[C@H]1CN(C)Cc1ccc(Oc2ccccc2)cc1	-83*	-4
Cc1noc(C)c1NC(=O)Nc1ccc2c(c1)C(=O)N([C@@H](C)CO)C[C@H](C)[C@@H](CN(C)Cc1ccc(Cl)c(Cl)c1)OCCCC[C@@H](C)O2	-85*	6
CN1CCN(C(=O)C[C@H]2CC[C@@H]3[C@H](COC[C@@H](O)CN3C(=O)c3ccccc3F)O2)CC1	.	-2
C[C@@H]1CN([C@H](C)CO)C(=O)CCCn2cc(nn2)CO[C@H]1CN(C)S(=O)(=O)c1cccc(F)c1	-1	1
CCCN1C[C@@H](C)[C@H](OC)CN(C)C(=O)c2ccc(NC(=O)c3cccc(F)c3)cc2OC[C@H]1C	-87*	.
COc1ccccc1CNC(=O)C[C@@H]1CC[C@@H]2[C@H](COc3ccc(NC(C)=O)cc3C(=O)N2C)O1	4	21
COc1ccc(-c2ccc3c(c2)[C@H]2[C@H](CCN2C(=O)C2CCCC2)[C@H](CO)N3C)cc1	-85*	-5
C[C@H]1CN([C@@H](C)CO)C(=O)Cc2cc(NC(=O)C3CCCCC3)ccc2O[C@@H]1CN(C)S(=O)(=O)c1cccs1	-15	-4
SMILES	Pf Dd2 inh	C diff HTS
COCC#Cc1ccc2c(c1)O[C@@H](CN(C)C(=O)c1ccccc1F)[C@H](C)CN([C@H](C)CO)S2(=O)=O	-62	4
COc1cccc(C#Cc2ccc3c(c2)O[C@H](CN(C)S(=O)(=O)c2ccccc2F)[C@H](C)CN([C@H](C)CO)S3(=O)=O)c1	-63	6
C[C@@H]1CCCCO[C@@H](CN(C)S(=O)(=O)c2ccc(F)cc2)[C@@H](C)CN([C@@H](C)CO)C(=O)c2cc(NC(=O)C3CCCCC3)ccc2O1	-78	8
C[C@@H]1CN([C@@H](C)CO)C(=O)c2ccccc2-c2ccccc2CO[C@@H]1CN(C)C(=O)Nc1cccc(Cl)c1Cl	-65	-6
COc1ccc2c3c(n(C)c2c1)[C@H](CO)N(C(=O)C1CCCC1)CC31CCN(C(=O)Nc2cccc(F)c2)CC1	-56	5
COc1ccc(CN2CC3(C2)CN(Cc2ccc4c(c2)OCO4)[C@@H](CO)c2[nH]c4cc(OC)ccc4c23)cc1	-84*	-12
COc1ccccc1-c1ccc2c(c1)O[C@@H](CN(C)S(=O)(=O)c1ccccc1)[C@@H](C)CN([C@H](C)CO)S2(=O)=O	-51	14
COc1ccc2c3c([nH]c2c1)[C@H](CO)N(C(=O)Cc1ccccc1)CC31CCN(C(=O)Nc2ccccc2F)CC1	-91*	2
Fc1ccccc1-c1ccc(C2[C@@H]3CN(Cc4ccccc4)C[C@H]2N3)cc1 (stereo partly specified)	-32	-98*
C[C@@H]1CN([C@H](C)CO)C(=O)c2cc(NC(=O)Nc3ccc(C(F)(F)F)cc3)ccc2O[C@@H](C)CCCCO[C@H]1CN(C)Cc1ccccc1	-87*	42
C[C@H]1CCCCO[C@@H](CN(C)CC2CCCCC2)[C@@H](C)CN([C@@H](C)CO)C(=O)c2cc(NC(=O)Nc3ccc4c(c3)OCO4)ccc2O1	-81*	-6
C[C@@H]1CN([C@H](C)CO)C(=O)c2cccc(NC(=O)CCCCCC(=O)Nc3ccccc3N)c2O[C@H]1CN(C)C(=O)Nc1ccccc1	-59	1
C[C@@H]1CCCCO[C@@H](CN(C)S(=O)(=O)c2ccc(Cl)cc2)[C@@H](C)CN([C@H](C)CO)C(=O)c2cc(NC(=O)Nc3ccc4c(c3)OCO4)ccc2O1	-88*	13
COc1ccc(S(=O)(=O)Nc2ccc3c(c2)CC(=O)N([C@H](C)CO)C[C@H](C)[C@H](CN(C)Cc2ccc(C(=O)Nc4ccccc4N)cc2)O3)cc1	-81*	-4
CCCN(C)C[C@H]1OCCCC[C@H](C)Oc2ccc(NS(=O)(=O)c3cccs3)cc2C(=O)N([C@@H](C)CO)C[C@H]1C	-63	1
